A selection: hits, their analogues and other compounds. The true share with any hit is near 7.9%.
HT1080 IDH1KD tx – toxicity to HT-1080 IDH1 knockdown cells (counter line); 360,000 tested, 2% active; AID 686971; Potency, µM (titrated, usually from 46.1 µM), for inactives: at the top dose activity, negative = toxicity, actives largely listed as cytotoxic; HT-1080 IDH1 knockdown viability, ATP luminescence, 48 h;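 also: 0% = DMSO wells and -100% = cell-free medium wells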
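Luminescent ATP read-out (CellTiter-Glo, 10 min at room temperature) after 48 h compound exposure at 37 °C gave viability of IDH1-knockdown HT-1080 cells. Activity was normalised to DMSO and cell-free wells, then fitted as concentration-response curves.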
HT1080NT lethal – kills 2HG-producing HT-1080-NT fibrosarcoma cells; Potency, µM (titrated, usually from 46.1 µM), inactives show at the top dose activity, negative = less viability, usual class: cytotoxic; AID 686970; HT-1080-NT fibrosarcoma viability, CellTiter-Glo ATP luminescence, 48 h; 360,000 tested, 1.6% active;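 also: NT is the 2HG producing partner of a matched IDH1 knockdown line; 0% = DMSO-treated cells and -100% = media-only wells without cells; nearly all actives have a fitted effect of over 55% in size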
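Viability of the 2HG-overproducing fibrosarcoma line after 48 hours of compound exposure at 37 degrees C was determined by luminescence with CellTiter-Glo, and concentration-effect curves were then fitted and categorized.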
KB-V1 MDR tox – KB-V1 MDR subline cytotoxicity. KB-V1 MDR cells viability, CellTiter-Glo, 72 h. Potency, µM (doses to about 46.1 µM), usual class: cytotoxic. 400,000 tested, 3.4% active; also: % is scaled to controls: 0 for no effect and ±100 for the full control effect; nearly all actives have a fitted effect of over 60% in size
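Potencies derive from concentration-effect curves fitted to normalized luminescence (CellTiter-Glo) of KB-V1 cells treated for 72 h at 37 degrees C in phenol-red-free DMEM containing 10% FBS.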
MCF10A rereplic – induces DNA re-replication in MCF 10a normal breast cells; AID 624296; MCF 10A DNA re-replication, Hoechst nuclear intensity, 48 h; Potency, µM (top dose mostly 46.1 µM), without a hit: top-dose activity, positive = re-replication, most hits filed as activators; 350,000 tested, 2.9% active; also: % of control where 0% means no effect; nearly all actives have a fitted effect of over 50% in size
SW480 rerep – DNA re-replication induction in SW480 cells; 340,000 tested, 1.8% active; Potency, µM (series often up to 46.1 µM), for the others: at the highest dose re-replication activation, usual class: activators; SW480 DNA re-replication, Hoechst DNA content imaging, 48 h; AID 624297; also: % of control where 0% means no effect; nearly all actives have a fitted effect of over 55% in size
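DNA re-replication was detected as more nuclei of elevated Hoechst intensity after 48 hr exposure to compound (23 nL pinned per well of 250 cells).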
KB-3-1 tox – kills parental KB-3-1 adenocarcinoma cells; KB-3-1 viability, CellTiter-Glo ATP luminescence, 72 h; Potency, µM (top dose mostly 46.1 µM), usual class: cytotoxic; 400,000 tested, 1.4% active; also: % is scaled to controls: 0 for no effect and ±100 for the full control effect; nearly all actives have a fitted effect of over 60% in size
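Parental KB-3-1 adenocarcinoma cells in phenol-red-free DMEM with 10% FBS were pin-treated with compounds at several concentrations, incubated 72 h at 37 °C, and viability read by CellTiter-Glo luminescence; concentration-effect curves were fitted after normalization.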
An asterisk follows results filed as active; i = inactive; ? = inconclusive; nt = no result given; [ ] = another dose, or the depositor's remark. Calls follow the shape of the dose curve; as a rule, active = well fitted curve in the direction sought with a large enough effect; inconclusive = small, poorly fitted or top-dose-only effect, or another doubt; inactive = no such curve, though single readings can be large; an effect the other way counts as inactive or inconclusive. Potency is read from the fitted curve at half-maximal effect.

SMILES | HT1080 IDH1KD tx | HT1080NT lethal | KB-V1 MDR tox | MCF10A rereplic | SW480 rerep | KB-3-1 tox
CC(=O)N(C(C)=O)c1ncnc2c1c(-c1ccc(Cl)cc1)nn2C(C)(C)C | 15µM* | ? | ? | ? | 16% | ?
O=[N+]([O-])CC(c1ccc(F)cc1)c1c[nH]c2ccccc12 (stereo not given) | ? | ? | i | 13µM* | ? | ?
CCOC(=O)Cc1nnc(NC(=O)CSc2nnc3c4ccccc4n(C)c3n2)s1 | ? | ? | i | ? | 0.73µM* | i
Cc1cccc(C)c1OCc1cc(C(=O)N2CC3C[C@@H]4CC2C[C@H](C3)C4)no1 | -2% | 1% | ? | 18µM* | 1% | i
CC(C)COCC(CN(Cc1ccccc1)c1ccccc1)N1CCCC1 (stereo not given) | 16µM* | 16µM* | 18µM* | 1% | 1% | i
Cc1ccc(-c2cccc(C3CC=CC4C3C(=O)N(Cc3ccccc3)C4c3cc(C)ccc3F)c2)cc1 (stereo not given) | -1% | -20% | i | -1% | -1% | 21µM*
Cc1c(Cl)cnc(NC(=O)COC(=O)[C@H](C)NC(=O)c2ccccc2)c1Cl | 0% | -3% | i | 1% | -13% | i
O=C(Nc1ccc(F)c(F)c1)c1cnc(-c2ccccc2)nc1-c1ccccc1 | ? | ? | i | 13µM* | 2% | i
COc1ccc(CC2(CO)CCN(S(=O)(=O)c3c(C)nn(C)c3Cl)CC2)cc1 | 3% | 27% | i | 3% | -32% | i
O=C(/C=C/c1ccccc1O)c1ccccc1 | -14% | 22% | i | ? | ? | i
COc1ccc(C2CC(c3ccncc3)=NN2c2ccc(S(N)(=O)=O)cc2)cc1 (stereo not given) | ? | ? | i | 2.9µM* | 18µM* | i
O=C(NCc1ccccc1)c1ccc(CS(=O)(=O)Cc2ccc(F)cc2)o1 | 2% | -4% | i | 10% | 3% | i
COc1ccccc1C(CNC(=O)c1ccc(OCc2c(C)noc2C)cc1)N1CCCC1 (stereo not given) | -2% | -8% | ? | ? | -18% | ?
O=Cc1ccc(-c2ccccc2C(=O)O)o1 | 18% | 18% | ? | 10% | 2% | i
Fc1cccc2sc(Nc3nnc(-c4ccccc4)o3)nc12 | ? | ? | i | 23µM* | 12% | ?
COc1ccc(/C=C/C(=O)NC(C)CCc2ccccc2)cc1OC (stereo not given) | 1% | -1% | i | 9% | ? | i
COc1ccc(/C=N/NC(=O)CCn2c3ccccc3c3ccccc32)cc1O | ? | 1.4µM* | i | 2% | 2% | ?
CCOc1ccc(S(=O)(=O)N2CCCCC2)cc1NC(=O)Cc1cccs1 | -3% | -4% | 23µM* | 1% | -2% | i
CCN1CCCC1CN(Cc1cc2ccc(C)cc2[nH]c1=O)C(=S)Nc1ccccc1C(=O)OC (stereo not given) | ? | ? | i | ? | ? | i
CCC(C)Sc1cccc(-c2nc3ccccn3c2NCc2ccccc2)c1 (stereo not given) | -7% | -20% | ? | 18µM* | 1% | i
CCOc1cc(/C=N/Nc2ncnc(Cl)c2N)ccc1O | 17% | 8% | ? | ? | 1% | i
CC1(C)Cc2cccc(OCC(=O)Nc3ccccc3N3CCOCC3)c2O1 | 8% | 11% | 3.7µM* | ? | 10% | i
O=C(c1[nH]c(C(F)(F)F)nc1-c1ccccc1)N1CCN(c2ccccc2)CC1 | 2.1µM* | ? | ? | nt | nt | 6.5µM*
COc1ccc(N2CCC(CNC(=S)Nc3cc(C)cc(C)c3)C2)cc1 (stereo not given) | ? | ? | i | ? | ? | i
COCCNC(=O)c1cccc(Nc2nc(-c3ccccc3)c3cc(Cl)ccc3n2)c1 | ? | -23% | ? | 2.6µM* | ? | 15µM*
SMILES | HT1080 IDH1KD tx | HT1080NT lethal | KB-V1 MDR tox | MCF10A rereplic | SW480 rerep | KB-3-1 tox
COc1cc2c(cc1N/C=C(\C#N)c1nc(-c3ccc(F)cc3)cs1)oc1ccccc12 | 19% | 23% | i | ? | ? | i
CCOC(=O)[C@]12Cc3c(cc(OC)c(OC)c3OC)[C@H]1N(C1CCCCC1)C(=O)c1cc(OC)ccc12 | 12µM* | 12µM* | 4.6µM* | nt | nt | 3.3µM*
CCN1CCN(CCCNC(=O)CCc2nc(-c3ccc(OC)cc3)no2)CC1 | 7% | 3% | i | -12% | 7% | i
COc1ccc(NC(=O)c2sc(=O)n(Cc3ccc(F)c(Cl)c3)c2C)cc1OC | ? | -12% | ? | nt | nt | 4.6µM*
COc1cc(-c2cc(O)c(-c3ccc4ccccc4n3)c(=O)[nH]2)cc(OC)c1OC | -26% | ? | ? | 12µM* | 21µM* | ?
CCOC(=O)COc1cccc2c(=O)n(CC(=O)NCCc3ccc(OC)c(OC)c3)ccc12 | nt | nt | nt | 12% | -9% | nt
Cc1cccnc1NC(=O)/C=C/c1ccc2c(c1)OCO2 | 0% | -9% | ? | -27% | -34% | i
CCCNC(=O)c1ccc2c(c1)ncn2-c1ccccc1OC | 22% | 26% | i | 3% | -6% | i
CCOC(=O)NC(=O)/C(C=Nc1ccc(Cl)c(Cl)c1Cl)=C(\C)O | 1% | -1% | ? | -3% | 2% | i
O=C(Cc1cn(Cc2cccc(Cl)c2)c2ccccc12)N1CCCCCC1 | -5% | -10% | 4.6µM* | ? | -65% | ?
O=C(Nc1nc2ccccc2[nH]1)C1CCCO1 (stereo not given) | 3%[9.24 µM] | -7% | i | ? | 0% | i
CCOc1ccc2ccccc2c1CNCCN1CCOCC1 | -8% | -12% | i | -11% | -5% | i
C#CCOCCOCCOCCNc1nc(N2CCN(C(=O)Cn3cc(CCO)nn3)CC2)nc(N2CCN(C(=O)[C@H](Cc3ccc(O)cc3)n3cc(CCO)nn3)CC2)n1 | 0% | 14% | i | 3% | -5% | i
OC(c1ccccc1)(c1nc(-c2ccc(F)c(Cl)c2)cs1)C(F)(F)F (stereo not given) | 18µM* | ? | i | nt | nt | i
CSc1ccccc1C(=O)Nc1nc2ccccc2c(=O)[nH]1 | -2% | -25% | i | -3% | 11% | i
CC1CCCCC1NC(=O)CCC(=O)N1CCOc2ccc(Cl)cc21 (stereo not given) | -3% | -2% | i | 6% | -2% | i
CCOC(=O)c1cnc(-n2nc(C)cc2C)nc1NNc1ncc(-c2ccccc2)cn1 | ? | ? | ? | 11% | 18% | ?
CC(=O)N1c2ccccc2N(Cc2ccc(C)cc2C)C(=O)C1(C)C | 16µM* | ? | ? | 12µM* | 18µM* | 4.1µM*
CCc1c(C)nc2ncnn2c1N1CCCC(C(=O)NCc2cccs2)C1 (stereo not given) | 2% | -14% | 16µM* | 13% | -9% | ?
Cc1cccc(Cn2c(-c3cccs3)nc3ccccc32)c1 | nt | nt | ? | nt | nt | i
